Data from PubChem BioAssay (NCI).
About 83,000 compounds went through this panel and 20% of them were active in at least one assay; those are over-represented in the sample as a whole.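 For each line, cells grew in 96-well plates with the test compound present at a single concentration for 48 hours.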 A number with no mark means an inactive call. Active and inactive are the calls of the source. The calls were made as follows: active = growth percent below 10; inactive = the rest.

Columns and labels:
Experiment in all cases: NCI-60 one-dose screen, 48 h (100 = growth as untreated, 0 = no growth, -100 = all killed)
Settings in all cases: 10 µM unless noted
HCT-15 colon = system: HCT-15 colon
HT29 colon = system: HT29 colon
SNB-75 CNS = system: SNB-75 CNS
SNB-19 CNS = system: SNB-19 CNS
U251 CNS = system: U251 CNS
PC-3 prostate = system: PC-3 prostate
SK-MEL-5 melanoma = system: SK-MEL-5 melanoma
UACC-62 melanoma = system: UACC-62 melanoma
LOX IMVI melanoma = system: LOX IMVI melanoma
SK-MEL-28 melanoma = system: SK-MEL-28 melanoma

Compound	growth (HCT-15 colon)	growth (HT29 colon)	growth (SNB-75 CNS)	growth (SNB-19 CNS)	growth (U251 CNS)	growth (PC-3 prostate)	growth (SK-MEL-5 melanoma)	growth (UACC-62 melanoma)	growth (LOX IMVI melanoma)	growth (SK-MEL-28 melanoma)
CCOC(=O)CCC(=O)O[C@H]1[C@H](O[C@@H]2[C@@H](C)[C@H](O[C@H]3C[C@@](C)(OC)[C@@H](O)[C@H](C)O3)[C@@H](C)C(=O)O[C@H](CC)[C@@](C)(O)[C@H](O)[C@@H](C)C(=O)[C@H](C)C[C@@]2(C)O)O[C@H](C)C[C@@H]1N(C)C	98.1%	102%	91.5%	112%	101%	92.6%	104%	102%	102%	117%
COc1ccc(NC(=O)c2ccccc2-c2ccccc2)c(C(N)=O)c1	32.8%	11.4%	-10.7% (active)	39.8%	45.9%	32.8%	29.7%	55.7%	36.9%	59.7%
NS(=O)(=O)c1cc(C2(O)NC(=O)c3ccccc32)ccc1Cl (stereo not given)	104%	98.4%	91.4%	104%	103%	91.7%	115%	103%	98.8%	116%
COc1cccc(/C=N/Nc2nc3ccccc3s2)c1OC	43.1%	61.1%	86.5%	83.9%	49.1%	46.3%	52.6%	66.7%	47.6%	97.8%
CCCCCN(CCCCC)CCCNc1c2c(nc3ccc(Cl)cc13)CCCC2	32.5%	1.62% (active)	47.9%	60.8%	35%	41.7%	23.4%	51%	14%	71.2%
O=[N+]([O-])c1ccc(N=Nc2c(Cl)cc(O)cc2Cl)cc1	-25.7% (active)	8.53% (active)	-10.4% (active)	20.1%	10%	8.4% (active)	-58.7% (active)	-44.1% (active)	-12.7% (active)	5.72% (active)
C[C@H](C(=O)N[C@@H](Cc1ccc(-c2ccccc2)cc1)C(=O)NC1CC(C)(C)NC(C)(C)C1)c1ccc(-c2ccccc2)c(F)c1	-75% (active)	-61.2% (active)	13.3%	-6.87% (active)	-71% (active)	-65.5% (active)	-93.1% (active)	-43.9% (active)	-85.3% (active)	-77.7% (active)
O=Cc1ncc(-c2ccc(C(F)(F)F)cc2)c(NC2CCCCCC2)n1	-79% [100 µM] (active)	-80.8% [100 µM] (active)	-15.7% [100 µM] (active)	-47.6% [100 µM] (active)	-98.2% [100 µM] (active)	-81.7% [100 µM] (active)	5.66% [100 µM] (active)	-90.1% [100 µM] (active)	-73.4% [100 µM] (active)	-71.4% [100 µM] (active)
COc1ccc2c(c1)[n+](=O)c(/C=C/C(=O)c1cc(OC)c(OC)c(OC)c1)c(C)n2[O-]	11%	47%	68.7%	97%	53.7%	55.2%	93.4%	63.8%	51.3%	71.6%
O=Nc1c2cccnc2n2nnc3ccc(Cl)cc3c12	24.5%	8.1% (active)	63.4%	89.8%	50.6%	-26.9% (active)	96.2%	73.5%	26.6%	28.3%
CCSc1nc(-c2cccs2)n2nc(-c3ccco3)cc2n1	78%	88.8%	84.2%	109%	91.4%	99%	86.5%	85.2%	92%	113%
c1ccc2nc(Cn3c[n+](Cc4ccc5ccccc5n4)c4ccccc43)ccc2c1	98.7%	15.5%	41.4%	30.5%	34%	14.6%	-83.9% (active)	-16.4% (active)	25.8%	39.4%
COc1ccc2nc(N/N=C(\C)c3ccccn3)cc(C)c2c1	-48.5% (active)	-45.5% (active)	-7.43% (active)	23.9%	-85.5% (active)	12.9%	-86.2% (active)	-44.2% (active)	-99.1% (active)	20%
O=C(Nc1nc2c(C(F)(F)F)cccc2s1)c1cc(Cl)ccc1O	12.3%	0.653% (active)	14%	10.2%	3.11% (active)	3.52% (active)	-46.7% (active)	-37.3% (active)	5.52% (active)	28.6%
Cc1sc2nc(NCc3ccccc3)[nH]c(=O)c2c1C	33.2%	13.3%	46.1%	69%	30.8%	48.1%	45.5%	42.5%	53%	69.5%
O[N+]1=CC=CCC1=S.On1ccccc1=S.[Zn]	-57% (active)	-47.5% (active)	-75.3% (active)	-93% (active)	-86.8% (active)	-50.8% (active)	-93.5% (active)	-78.3% (active)	-70.3% (active)	-87.3% (active)
COc1ccc(NC(=O)[C@@H]2C[C@H]2c2ccccc2)c(C(N)=O)c1	89.5%	95.5%	96.2%	96.3%	97.2%	90.2%	96.5%	95.7%	93.6%	96.7%
COc1ccc(CNC(=O)c2c(C)n([O-])c3ccccc3[n+]2=O)cc1	103%	102%	79.9%	97.7%	97.3%	86.3%	76.6%	96.8%	96.8%	104%
CN1CCC[C@@H]1CCO[C@](C)(c1ccccc1)c1ccc(Cl)cc1	62.2%	17.3%	52.3%	99.5%	64.3%	66.2%	-100% (active)	37.2%	70.7%	44.3%
COC(=O)c1cc2oc(/C=N\NC(=O)c3cc4oc(C)c(C)c4[nH]3)cc2[nH]1	108%	111%	112%	102%	100%	72%	108%	115%	107%	110%
Nc1ccc(Oc2c(F)c(F)c(Oc3ccc(N)cc3)c(F)c2F)cc1	86.7%	108%	89.5%	94.8%	83.3%	84.4%	111%	90.9%	86.5%	115%

Compound	growth (HCT-15 colon)	growth (HT29 colon)	growth (SNB-75 CNS)	growth (SNB-19 CNS)	growth (U251 CNS)	growth (PC-3 prostate)	growth (SK-MEL-5 melanoma)	growth (UACC-62 melanoma)	growth (LOX IMVI melanoma)	growth (SK-MEL-28 melanoma)
N#CC(C#N)C(C#N)C#N	103%	97%	82%	114%	93.6%	90.4%	103%	98.6%	104%	110%
C[C@H]1c2cccc(O)c2C(O)=C2C(=O)[C@]3(O)C(O)=C(C(N)=O)C(=O)[C@@H](N(C)C)[C@@H]3[C@@H](O)[C@@H]21	31.2%	39.6%	47.3%	69.9%	33.1%	42.3%	9.29% (active)	34.1%	31.5%	65.4%
CCCCc1ccc(C(N)=O)nc1	94.1%	109%	79.2%	102%	100%	98.7%	101%	93.1%	89%	-97.1% (active)
ICCC(c1ccccc1)(c1ccccc1)c1ccccc1	27.7%	2.63% (active)	50.3%	65.3%	23%	49.4%	-49.5% (active)	-35.3% (active)	16.3%	-70% (active)
CCSc1nc(Nc2ccc(S(=O)(=O)Nc3ccon3)cc2)c(C#N)c(-c2cccc(Br)c2)n1	87.3%	91.8%	93.3%	100%	81.1%	79.6%	85.4%	91.5%	94.1%	103%
CC(C)N(Cc1ccccc1)c1c(S)ssc1=S	10.4%	3.11% (active)	-2.3% (active)	20.9%	5.51% (active)	1.17% (active)	-75.9% (active)	34.1%	10.1%	21.8%
CC(=O)c1ccccc1NC(=O)C(C)(c1ccccc1)c1ccccc1	104%	91.1%	81.1%	97.1%	91.6%	66.8%	6.19% (active)	70.9%	81.8%	111%
O=C(c1ccccc1)c1ccc(Oc2ccc([N+](=O)[O-])cc2[N+](=O)[O-])cc1	2.7% (active)	2.81% (active)	85.2%	77.4%	35%	75.4%	32.2%	62%	5.97% (active)	101%
CCN1CC2=C(Nc3nc(SC)[nH]c(=O)c3C2c2cc(OC)c(OC)c(OC)c2)/C(=C/c2cc(OC)c(OC)c(OC)c2)C1 (stereo not given)	104%	99.1%	92.2%	91.6%	83.8%	92.2%	88.6%	90.1%	91.1%	104%
C1=C(Cc2ccccc2)n2cnc3ncnc(c32)S1	71.8%	55.7%	45.8%	94.1%	78.8%	78.2%	86.1%	54.5%	9.31% (active)	103%
CC(=O)c1ccc(NS(=O)(=O)c2ccc([N+](=O)[O-])cc2)cc1	95.2%	108%	97.7%	87.9%	103%	93.1%	96.9%	75.1%	98.8%	123%
CCCCCc1c(C)[nH]c(/C=C2\N=C(c3ccc[nH]3)C=C2Oc2ccccc2)c1C	-99.5% [100 µM] (active)	-56.9% [100 µM] (active)	-62.1% [100 µM] (active)	-95.2% [100 µM] (active)	-99.6% [100 µM] (active)	-21.6% [100 µM] (active)	-61% [100 µM] (active)	-92.3% [100 µM] (active)	-90% [100 µM] (active)	-95.1% [100 µM] (active)
O=C(c1ccc(N2CCOCC2)cc1[N+](=O)[O-])N1CCOCC1	96.2%	90.5%	31.8%	96.9%	105%	93.6%	136%	97%	98.3%	96.9%
O=C(CC1Sc2ccccc2NC1=O)NNc1cccc(Cl)c1Cl (stereo not given)	97.1%	93.4%	92.2%	77.7%	83.7%	70.9%	85.5%	85.1%	88.8%	101%
O=C(COc1ccc(/C=C2\Oc3ccc4ccccc4c3C2=O)cc1)c1ccc([N+](=O)[O-])cc1	88.4%	109%	91.3%	94.6%	94.4%	86.8%	92.3%	91.7%	35.5%	106%
Cc1ccc(N/N=C(/C(=O)c2ccc(Cl)cc2)c2nc(C)cc(=O)[nH]2)cc1	111%	111%	116%	104%	103%	95%	82.5%	90.8%	92.6%	118%
COc1ccc(CNC(=O)c2c(C)n([O-])c3ccc(OC)cc3[n+]2=O)cc1	103%	93.2%	99.1%	97.8%	96.3%	80.5%	95%	94.9%	101%	108%
CC(=O)N1N=C(c2ccc(Cl)cc2)CC1c1c(C)nn(-c2ccccc2)c1N(C)Cc1ccccc1 (stereo not given)	71%	58.5%	80.3%	64.4%	68.6%	39.3%	70.3%	51%	84.1%	88.1%
CC1=C([Se]CC(OC(=O)[C@@H](CSSC(C)(C)C)NC(=O)C(C)(C)C)C(=O)NCCCCCC(=O)OCc2ccccc2)C(=O)c2ccccc2C1=O (stereo not given in full)	20.4%	-29.5% (active)	-92.5% (active)	-73.5% (active)	-37.5% (active)	-20.8% (active)	-48.8% (active)	-30.6% (active)	4.76% (active)	-27.3% (active)
CNc1nc(NC2CCCC2)nc(Sc2ccc(OC)cc2)n1	24.8% [100 µM]	3.05% [100 µM] (active)	48.9% [100 µM]	40.4% [100 µM]	25.8% [100 µM]	-7.58% [100 µM] (active)	11.6% [100 µM]	25.1% [100 µM]	22.4% [100 µM]	46.4% [100 µM]
CCN(CC)c1ccc(C(=C2C=CC(=[N+](CC)Cc3cccc(S(=O)(=O)O)c3)C=C2)c2ccc(N(CC)Cc3cccc(S(=O)(=O)O)c3)cc2)cc1	85.1%	12.8%	33.2%	56.9%	20.8%	-3.18% (active)	54%	63.8%	35.4%	30.3%
